In the library only some 27% were active in any assay of this set; here they are far more common.
sEH act = soluble epoxide hydrolase (human) activation. purified human sEH enzymatic activity, activator screen. activation, % at 2 µM. 91,000 compounds, 0.04% hits. P34913; in the data active means activation above about 37%
CYP2C9 inh = inhibitors of human CYP2C9; P11712; CYP2C9 Supersomes, luciferin-H conversion, luminescence; inhibition, % at 5 µM; 96,000 compounds, 20% hits; AID 777;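 active means blocking of liver enzyme CYP2C9 beyond about 50% at 5 µM, limit read from the data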
Target sequence (P11712 whole entry, looked up): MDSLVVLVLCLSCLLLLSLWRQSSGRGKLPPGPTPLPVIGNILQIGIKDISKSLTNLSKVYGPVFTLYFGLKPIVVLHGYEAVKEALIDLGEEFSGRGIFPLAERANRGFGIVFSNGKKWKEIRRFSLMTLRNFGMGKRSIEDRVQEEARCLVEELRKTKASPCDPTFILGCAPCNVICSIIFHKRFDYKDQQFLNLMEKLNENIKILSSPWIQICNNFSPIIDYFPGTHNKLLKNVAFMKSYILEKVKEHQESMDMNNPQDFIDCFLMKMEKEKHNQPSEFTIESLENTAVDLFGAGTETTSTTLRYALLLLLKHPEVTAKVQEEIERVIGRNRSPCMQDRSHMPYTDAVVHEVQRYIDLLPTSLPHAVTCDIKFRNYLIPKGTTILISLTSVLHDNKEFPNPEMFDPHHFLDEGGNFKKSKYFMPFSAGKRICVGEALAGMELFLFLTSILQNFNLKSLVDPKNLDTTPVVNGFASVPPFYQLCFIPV
CYP2C19 activ = cytochrome P450 2C19 (human) activation | recombinant CYP2C19, luciferin-H EGE luminescence; active compounds read high; 0 = fully inhibited enzyme, 1 = untreated enzyme | AID 1025 | activation factor at 5 µM | 96,000 tested, under 10 active | P33261;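 active means activation factor of at least 2 at 5 µM in the primary screen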;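 further: 0 = wells with 2.5 mM tranylcypromine and 1 = vehicle-only wells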
CYP2C19 inhib = inhibitors of human CYP2C19; inhibition, % at 5 µM; CYP2C19 Supersomes, luciferin-H EGE luminescence, 30 min; 96,000 compounds, 21% hits; P33261; AID 778;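 active means CYP2C19 inhibition above a set limit at 5 µM in the primary screen, cut at about 50% in these data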;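 further: plate controls were negative control wells for no effect and 2.5 mM tranylcypromine positive control for full effect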
CYP2C9 act = increases human cytochrome P450 2C9 activity. P11712. recombinant CYP2C9, luciferin-H conversion, luminescence; active compounds read high; factor 1 = untreated enzyme, 0 = blocked. activation factor at 5 µM. 96,000 compounds, 1.4% hits;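 active means activation factor of 2 or more for CYP2C9 at a 5 µM dose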;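 further: 0 = sulfaphenazole-blocked wells and 1 = vehicle-only wells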
sEH inh = soluble epoxide hydrolase (human) inhibition | P34913 | recombinant human sEH enzymatic activity assay | inhibition, % at 2 µM | 91,000 compounds, 0.34% hits | AID 707; in the data active means inhibition above about 80%
Active calls of the source: *; . = not tested or not shown.

SMILES	sEH act	CYP2C9 inh	CYP2C19 activ	CYP2C19 inhib	CYP2C9 act	sEH inh
Clc1ccc(OCCCc2nc(-c3ccncc3)no2)c(Cl)c1	4.8	84.1*	0.1	86.8*	0.2	-3.6
CCN1CCN(C(c2nnnn2Cc2ccc3c(c2)OCO3)C(C)C)CC1 (configuration not stated)	-12.7	.	.	.	.	16.3
CCC(=O)Nc1nc2cc(OC)ccc2s1	6.7	16.1	1	4.8	0.8	-6.7
Cc1onc(-c2ccccc2Cl)c1C(=O)Nc1ccc(CN2CCCC2)cc1	16.9	49.3	0.5	49.0	0.5	-16.6
CCc1ccccc1N(CC(=O)NCc1ccco1)C(=O)c1snc(C(N)=O)c1N	-34.2	69.4*	0.1	95.0*	0.3	35.1
COc1cc(NC(=O)c2ccco2)c(OC)cc1NC(=O)CCC(=O)Nc1cccc(C)c1C	-8.3	34.6	0.8	19.8	0.7	9.4
Cc1ccc(Cn2c(N)c(S(=O)(=O)c3cccs3)c3nc4ccccc4nc32)cc1	-29.2	8.7	1	-2.1	0.9	29.8
COc1ccc(N2CCN(C(=O)Cc3ncc(C(F)(F)F)cc3Cl)CC2)cc1	1.5	-26.5	0.9	6.1	1.3	-2.6
S=C(Nc1cccc(Cl)c1)Nc1ccccc1Oc1ccccc1	-8.3	65.9*	0.5	48.7	0.3	10.9
CCN(CC)CCOC(=O)c1c(C)oc2ccc(OC)cc12	19.1	-10.8	1.1	-11.8	1.1	-18.7
C=CCOc1ccc(C(=O)N(Cc2ccc(N(C)C)cc2)C2CCS(=O)(=O)C2)cc1 (configuration not stated)	8.5	14.8	1	2.4	0.9	-8.9
CCCCN(C)C(=O)CCC(=O)Nc1ccc2nc(N3CCOCC3)cc(C)c2c1	.	4.4	0.9	8.0	1	.
CCOc1ccccc1NC(=O)CSc1nnc(-c2cnccn2)n1CC	.	45.3	0.1	87.7*	0.5	.
CCCNC(=O)NC(=O)CSc1ccc2c(c1)OCCO2	-7.0	3.1	0.2	75.6*	1	5.9
O=S(=O)(Nc1ncnc2sc3c(c12)CCC3)c1ccc2ccccc2c1	22.9	78.6*	0.8	17.3	0.2	-25.1
COc1ccc2c(c1OC)C(=O)OC2CC(=O)c1ccc(O)cc1 (configuration not stated)	.	37.7	0.3	71.8*	0.6	.
O=C(CSCC(=O)c1ccccc1)Nc1ccccc1Cl	9.2	1.1	0.3	68.0*	1	-10.3
COc1ccc2c(COC(=O)c3n[nH]c4ccccc34)cc(=O)oc2c1	1.6	55.5*	0.8	17.0	0.4	-3.7
COC(=O)CCCC(=O)Nc1ccc(Cl)c(Cl)c1	-19.9	.	.	.	.	21.0
CN(Cc1ccccc1)c1nc2c(c(=O)[nH]c(=O)n2C)n1CCSc1ncccn1	3.7	.	.	.	.	1.3
CC1(C)N=C(c2ccc(Cl)cc2Cl)C(=O)N1	5.0	45.9	0.2	80.1*	0.5	-1.9
CCOc1ccc(S(=O)(=O)NCCOC)cc1C	-5.0	-197.8	0.1	89.4*	3*	6.9
COc1ccc(N2CCN(C(=O)CSc3ccccc3N)CC2)cc1	17.9	68.6*	0.4	58.0*	0.3	-14.4
c1ccc(-c2nc(-n3ccnc3)nc(-n3ccnc3)n2)cc1	.	48.6	0.4	55.9*	0.5	.
CCCCCN=C(C)c1c(O)c2ccccc2oc1=O	-8.2	77.8*	0.1	88.2*	0.2	8.6
SMILES	sEH act	CYP2C9 inh	CYP2C19 activ	CYP2C19 inhib	CYP2C9 act	sEH inh
Cc1cccc2c(=O)oc(-c3ccc4c(c3)C(=O)N(CC3CCCO3)C4=O)nc12 (configuration not stated)	3.8	.	.	.	.	-3.5
CCCc1nnc(NC(=O)CN2C(=O)c3ccccc3C2=O)s1	8.1	8.8	1.1	-14.3	0.9	-8.8
CSc1nc(N2CCOCC2)c2c(c1C#N)CCCCC2	10.2	78.6*	0.5	47.1	0.2	-7.5
Cc1ccc(Oc2nc(-c3ccccc3)ncc2S(=O)(=O)c2ccc(C)cc2)cc1	7.6	-3.7	0.7	30.8	1	-5.4
Cc1ccc(-c2n[nH]c(=S)n2C)cc1	-2.5	43.0	0.8	16.6	0.6	2.0
Cn1c(-c2ccccc2O)cc2ccccc21	1.6	.	.	.	.	-0.5
COc1cc(C2=NOC(C(=O)Nc3ccc(C(C)=O)cc3)C2)cc(OC)c1OC (configuration not stated)	4.5	2.4	1.1	-11.5	1	-3.9
CCCCN(C)S(=O)(=O)c1cc(Br)cc2c1N(C(=O)C1CC1)CC2	.	17.5	0.1	86.5*	0.8	.
C=CCNC(=O)c1c(-c2c(F)cccc2Cl)noc1C	-2.3	1.6	1	3.5	1	0.5
CCCCOC(=O)c1ccc(NC(=O)c2cc(Cl)ccc2OC)cc1	1.9	-148.0	0.8	23.3	2.5*	1.4
Cc1onc(-c2ccccc2)c1C(=O)Nc1nnc(-c2ccncc2)s1	-1.3	99.4*	0.4	61.4*	0	1.3
O=C(NCCOCCOCCNC(=O)c1cccnc1)c1cccnc1	.	0.2	0.9	11.3	1	.
Cc1nc2nc(COc3ccccc3)[nH]n2c(=O)c1Cl	.	74.6*	0.7	31.4	0.3	.
CCC(=O)Nc1ccc(NC(=O)CN2CCCC(C)C2)c(Cl)c1 (configuration not stated)	16.4	5.5	1	3.3	0.9	-14.0
Cc1ccc(C)c(NC(=O)C(C)CC2COCCO2)c1 (configuration not stated)	-5.4	-8.3	1	0.1	1.1	5.3
O=C(Nc1nc(=O)c2ccccc2s1)c1ccc(Cl)cc1	-4.5	39.3	0.4	62.3*	0.6	4.6
CCN(C(=O)CSc1ccc2c(c1)OCCO2)C1CCS(=O)(=O)C1 (configuration not stated)	11.3	-6.1	0.6	35.6	1.1	-12.1
Cn1c(SCc2nn[nH]n2)nc2c1c(=O)n(Cc1ccccc1Cl)c(=O)n2C	10.5	54.6*	1	-3.5	0.5	-11.3
Clc1ccccc1OCc1nc(-c2ccc(Br)o2)no1	.	57.8*	0.1	93.8*	0.4	.
CCc1ccc(NC(=O)COn2nnc3ccc(S(=O)(=O)N(C)C)cc32)cc1	-1.9	81.5*	0.2	82.4*	0.2	2.6
COc1ccc2c(c1)C1(Nc3ccccc3-c3nc4ccccc4n31)C(=O)N2 (configuration not stated)	17.9	25.3	1.1	-11.6	0.7	-18.8
CN(Cc1ccccc1)S(=O)(=O)c1ccc(C(=O)Nc2nnc(C3CC3)o2)cc1	-4.9	85.3*	0.8	21.7	0.1	6.2
Fc1ccc(-c2nnc3ccc(N4CCc5ccccc5C4)nn23)cc1	-9.7	86.2*	0.4	56.6*	0.1	8.6
O=S(NC1CCCCC1)C12CC3CC(CC(C3)C1)C2 (configuration not stated)	.	-6.6	0.9	7.9	1.1	.

Screening data deposited in PubChem by several laboratories.
